Assay results: PubChem BioAssay AID1159580 (chemical genetic matrix, 2015)
The campaign covered roughly 5,500 compounds. About 2,000 (36%) were called active. Another 18% or so got no clear call; they are omitted. Rule as the data show it: active = normalized growth mostly below about 0.91 (no sharp cut-off); inconclusive = no clear call, values can overlap the other calls; inactive = mostly above about 0.92. This is one part of the list.

Experiment: chemical genetic growth profiling, strain panel (AID 1159580);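 also: tested at 20 µM; growth read once vehicle control cultures reached saturation at 30 °C; 1 = growth at the plate median or of vehicle wells; lower values mean less growth of the strain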
Settings: S. cerevisiae deletion strains, growth OD

Measured: normalized growth

NC(=O)CCCCC1CCSS1 (configuration not stated)
inactive: locus YHR030C, strain SLT2, hits give low values 1.02 | locus YHR079C, strain IRE1, hits give low values 0.976 | locus YJL095W, strain BCK1, hits give low values 1.01 | locus YJR066W, strain TOR1, hits give low values 0.955 | locus YLR113W, strain HOG1, hits give low values 1.02 | locus YNL183C, strain NPR1, hits give low values 0.966 | locus YOR231W, strain MKK1, hits give low values 0.986 | locus YPL256C, strain CLN2, hits give low values 1.01

O=C(O)CCCC[C@@H]1CCSS1
inactive: locus YAL013W, strain DEP1, hits give low values 0.962 | locus YAL040C, strain CLN3, hits give low values 0.933 | locus YCL061C, strain MRC1 (second series), hits give low values 0.979 | locus YDR150W, strain NUM1, hits give low values 0.996 | locus YDR363W, strain ESC2, hits give low values 0.971 | locus YER002W, strain NOP16, hits give low values 0.968 | locus YGR229C, strain SMI1, hits give low values 0.957 | locus YMR307W, strain GAS1, hits give low values 0.962 | locus YNL153C, strain GIM3, hits give low values 1.01 | locus YNL175C, strain NOP13, hits give low values 0.979 | locus YNL197C, strain WHI3, hits give low values 0.972 | locus YNL224C, strain SQS1, hits give low values 0.977 | locus YOR083W, strain WHI5 (second series), hits give low values 0.937 | locus YPL055C, strain LGE1, hits give low values 0.989
